According to PubChem BioAssay AID1220 (Sanford-Burnham Center for Chemical Genomics, 2008):
Out of some 190,000 compounds screened, about 1,300 (0.68%) were called active. Cut-off read from the data, not from the text of the source: active = inhibition above about 50%; inactive = the rest. For the sample, actives were picked, then their nearest neighbours and some compounds at random.

Molecular target: Mannose-6-phosphate isomerase (Homo sapiens) (UniProt P34949)
Assay: human PMI inhibitors, high substrate, primary screen, biochemical, fluorescence intensity, high mannose 6-phosphate (AID 1220)
Conditions: recombinant PMI enzyme, coupled fluorescence intensity; at 20 µM; active compounds read high

Chain of Mannose-6-phosphate isomerase (Homo sapiens) (P34949 whole entry, looked up): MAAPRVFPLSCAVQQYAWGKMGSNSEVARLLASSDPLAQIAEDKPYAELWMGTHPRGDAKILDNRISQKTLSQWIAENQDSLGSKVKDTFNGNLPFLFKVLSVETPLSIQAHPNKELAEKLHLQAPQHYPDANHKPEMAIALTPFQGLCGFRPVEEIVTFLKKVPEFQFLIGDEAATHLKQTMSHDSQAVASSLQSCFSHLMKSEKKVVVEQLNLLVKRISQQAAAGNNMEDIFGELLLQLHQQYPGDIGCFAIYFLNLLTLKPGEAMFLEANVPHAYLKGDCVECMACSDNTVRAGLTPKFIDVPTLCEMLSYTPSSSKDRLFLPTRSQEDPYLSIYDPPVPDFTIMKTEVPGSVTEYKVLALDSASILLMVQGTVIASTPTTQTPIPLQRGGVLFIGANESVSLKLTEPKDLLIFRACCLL

inhibition, inactive:
O=C1CCCN1c1nccs1 -6.6%
CCC(=O)N1CCc2cc(S(=O)(=O)NC(Cc3ccccc3)C(=O)NC3CCCCC3)ccc21 (stereo not given) -11.2%
C=CCn1c(NC(=O)c2ccco2)c(S(=O)(=O)c2ccccc2)c2nc3ccccc3nc21 34.3%
CCCCc1cc(=O)oc2cc(C)cc(O)c12 7.5%
COc1ccc(Cl)c(NC(=O)Cn2nnc(-c3ccccc3N)n2)c1 -3.6%
Cc1cc(C)c(NC(=O)CS)c(Cl)c1 -11.6%
Cc1ccccc1-n1c(SC/C(O)=C(\C#N)c2nc3ccccc3[nH]2)nnc1-c1ccncc1 20.6%
CC1CCCC(C)N1/N=C/c1ccc(Cl)cc1 (stereo not given) -10.4%
CCc1c(C)c(C#N)c2nc3ccccc3n2c1NCc1ccco1 -6.6%
COc1ccc(S(=O)(=O)Nc2ccc(O)c(Sc3ncn[nH]3)c2)cc1 13%
Oc1c(Cl)cc(Cl)cc1/C=N/c1nccs1 -2.8%
OCCOCCOc1ccc(-c2nn[nH]n2)cc1 -12.5%
O=C(Nc1ccc(F)cc1)c1cccc(N2C(=O)C3C4CCC(C4)C3C2=O)c1 (stereo not given) 9.3%
COC(=O)c1ccc(COC(=O)CNC(=O)c2ccco2)cc1 1.5%
Cc1cc(N2C(=O)CCC2=O)ccc1NC(=O)c1cccs1 -1.9%
CC(=O)Nc1ccc(/C=C(\C#N)C(=O)NC2CCCCC2)cc1 4.7%
CN(C)S(=O)(=O)c1cccc(NC(=S)Nc2cc(Cl)cc(Cl)c2)c1 -6.4%
Cc1nc2cc(C)c(C)cc2s1 -8.8%
O=C(NCC(=O)N(c1cccnc1)C(C(=O)NC1CCCC1)c1ccccc1)c1ccco1 (stereo not given) -14.2%
Fc1ccc(NC(=S)N/N=C/c2ccc(F)c(F)c2)c(F)c1 -6.4%
O=C(CN1CCN(c2ccc(O)cc2)CC1)Nc1cc(S(=O)(=O)N2CCCC2)ccc1Cl 45.4%

inhibition, active:
Cc1oc2c(c1C(=O)N1CCC(C)CC1)C(=O)c1ccccc1C2=O 54.7%
COc1cc(CNc2ccc(O)cc2)cc(Br)c1OCc1ccccc1F 57.4%
N#CC1=C2SCN(Cc3ccccc3)CN2C(=O)CC1c1cccs1 (stereo not given) 67.2%
CN(C)CC/C=C1/c2ccccc2Sc2c(O)cc(Cl)cc21 50%
